This passage reports AC50 and outcome results from PubChem BioAssay (EPA / NIEHS).

Test [1] in a line: ATG_PXRE_CIS: Attagene CIS-FACTORIAL HepG2 Assay for human Pregnane X Receptor Element (PXRE) (AID 2282957). Particulars: HepG2 Attagene CIS-FACTORIAL PXRE reporter, mRNA; actives raise or lower the signal. Put shortly:
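Transfect HepG2 with MRTUs (cis promoter elements); dose chemical, incubate 24 h; isolate RNA, RT with oligo(dT), PCR, 6-FAM label, HpaI cut, CE. Gain/loss fit vs DMSO.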

Test [2] can be described thus: ATG_PPRE_CIS: Attagene CIS-FACTORIAL HepG2 Assay for human Peroxisome Proliferator-activated Response Element (PPRE) (AID 2282958). The settings on record: HepG2 PPRE cis-element reporter, Attagene transcription factor profiling; actives raise or lower the signal. In a few lines:
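Cells are first transfected transiently with the multiplexed reporter library, then dosed for 24 h. Total RNA is reverse-transcribed, amplified, fluorescently end-labeled and HpaI-cut before capillary electrophoresis; activity is fitted bidirectionally against DMSO controls.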

Test [3] can be described thus: ATG_RORE_CIS: Attagene CIS-FACTORIAL HepG2 Assay for human RAR-related Orphan Receptor Element (RORE) (AID 2282959). The settings on record: HepG2 Attagene cis-factorial RORE reporter, mRNA; actives raise or lower the signal. In a few lines:
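Cells were HepG2 carrying transfected cis-regulated reporter constructs, dosed for 24 hours. Total RNA was reverse-transcribed and reporter cDNA amplified, fluorescently labeled and sized by capillary electrophoresis. Activity was fitted bidirectionally relative to DMSO.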

A short description of test [4]: ATG_Sox_CIS: Attagene CIS-FACTORIAL HepG2 Assay for human SRY-box transcription factor (SOX) (AID 2282960). The settings on record: HepG2 Attagene cis-factorial SOX reporter, mRNA; actives raise or lower the signal. Put shortly:
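Transient MRTU transfection of HepG2; 24 h compound incubation; TriZol RNA, oligo(dT) RT, PCR, 6-FAM primer extension, HpaI cut, CE. Bidirectional fit, DMSO = baseline.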

For test [5], the target named is Transcription factor Sp1 (Homo sapiens) (UniProt P08047). The experiment in a line: ATG_Sp1_CIS: Attagene CIS-FACTORIAL HepG2 Assay for human Specificity Protein 1 (Sp1) (AID 2282961). The settings on record: HepG2 Sp1 cis-reporter transcription, actives raise or lower the signal. In a few lines: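 Endogenous Sp1 activity was gauged in human liver HepG2 cells bearing transfected reporter units under a cis-regulating promoter. After 24 h dosing, reporter mRNA was quantified by RT-PCR with capillary electrophoresis, and activity fitted bidirectionally versus DMSO.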
Sequence of Transcription factor Sp1 (Homo sapiens) (P08047 whole entry, looked up): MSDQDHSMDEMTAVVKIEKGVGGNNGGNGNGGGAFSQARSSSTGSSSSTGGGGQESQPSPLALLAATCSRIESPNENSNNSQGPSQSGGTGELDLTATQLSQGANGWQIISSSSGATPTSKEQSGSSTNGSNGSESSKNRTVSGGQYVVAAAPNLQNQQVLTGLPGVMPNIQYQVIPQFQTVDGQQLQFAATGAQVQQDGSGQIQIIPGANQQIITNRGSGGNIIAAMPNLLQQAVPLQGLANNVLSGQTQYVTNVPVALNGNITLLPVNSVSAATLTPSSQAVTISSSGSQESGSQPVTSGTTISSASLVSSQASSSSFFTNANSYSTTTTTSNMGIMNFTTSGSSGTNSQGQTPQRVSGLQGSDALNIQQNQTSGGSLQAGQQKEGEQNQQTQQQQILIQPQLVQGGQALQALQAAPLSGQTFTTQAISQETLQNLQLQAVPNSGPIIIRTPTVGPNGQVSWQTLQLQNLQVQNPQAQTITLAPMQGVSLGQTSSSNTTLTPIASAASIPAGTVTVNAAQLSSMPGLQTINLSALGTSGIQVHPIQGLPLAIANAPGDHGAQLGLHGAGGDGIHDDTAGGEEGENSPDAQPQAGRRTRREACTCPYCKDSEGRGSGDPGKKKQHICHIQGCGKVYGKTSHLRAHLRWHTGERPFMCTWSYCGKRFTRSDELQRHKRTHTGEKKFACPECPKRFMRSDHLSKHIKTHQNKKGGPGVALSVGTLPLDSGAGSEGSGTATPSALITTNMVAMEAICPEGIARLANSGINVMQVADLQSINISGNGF

Test [6] in a line: ATG_SREBP_CIS: Attagene CIS-FACTORIAL HepG2 Assay for human Sterol Regulatory Element Binding (SREBP) (AID 2282962). The settings on record: HepG2 Attagene cis-factorial SREBP reporter, mRNA; actives raise or lower the signal. In a few lines: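 mRNA induction of transfected cis-promoter reporters in HepG2 cells, 24 h post-dose. Detection: RT-PCR with 6-FAM-labelled products, HpaI digest, capillary electrophoresis. DMSO served as negative control and baseline.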

In test [7] the target is Signal transducer and activator of transcription 3 (Homo sapiens) (UniProt P40763). As to the kind of experiment: ATG_STAT3_CIS: Attagene CIS-FACTORIAL HepG2 Assay for human Signal Transducer and Activator of Transcription 3 (STAT3) (AID 2282963). Particulars: HepG2, Attagene cis-factorial STAT3 reporter transcription; actives raise or lower the signal. Put shortly:
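HepG2 cells transiently transfected with cis-element-driven multiple reporter transcription units; after 24 h chemical exposure, reporter mRNA measured by RT-PCR, 6-FAM primer-extension labelling, HpaI digestion and capillary electrophoresis. Bidirectional fitting versus DMSO baseline.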

A short description of test [8]: ATG_TAL_CIS: Attagene CIS-FACTORIAL HepG2 Assay for human TAL Basal Promoter (AID 2282966).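 Also: background control endpoint measuring basal TAL promoter reporter mRNA not a specific factor.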 Particulars: HepG2 Attagene cis-factorial TAL promoter reporter; actives raise or lower the signal. In a few lines:
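Fluorescence of labelled reporter cDNA fragments, resolved by capillary electrophoresis, gave the readout. Human HepG2 liver cells carried transiently transfected cis-element reporter units and were treated for 24 hours; activity was fitted bidirectionally against DMSO.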

The nature of test [9]: ATG_VDRE_CIS: Attagene CIS-FACTORIAL HepG2 Assay for human Vitamin D Receptor Element (VDRE) (AID 2282968). The settings on record: HepG2 VDRE cis-reporter transcription, actives raise or lower the signal. In a few lines: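 HepG2 cells transiently transfected with cis-element reporter units, dosed 24 h; reporter mRNA measured by RT-PCR, 6-FAM labeling, HpaI digestion and capillary electrophoresis. Activity fitted bidirectionally against DMSO baseline.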

In test [10] the target is Estrogen receptor (Homo sapiens) (UniProt P03372). As to the kind of experiment: ATG_ERa_TRANS: Attagene TRANS-FACTORIAL HepG2 Assay for human Estrogen Receptor alpha (ERa) (AID 2282970; active = hit-call score of the fitted dose curve at least 0.9, where 1 is the maximum). The settings on record: HepG2 Attagene TRANS ERa GAL4 reporter, mRNA. In a few lines:
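Human liver HepG2, transient transfection of multiple GAL4-UAS reporter units; TRANS format (exogenous NR-Gal4 chimera). 24 h dosing. Readout: reporter mRNA, RT-PCR, 6-FAM primer extension, HpaI digest, capillary electrophoresis. Positive direction vs DMSO.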

The target of test [11] is X-box-binding protein 1 (Homo sapiens) (UniProt P17861). The experiment in a line: ATG_Xbp1_CIS: Attagene CIS-FACTORIAL HepG2 Assay for human X-box Binding Protein 1 (XBP1) (AID 2282972). The settings on record: HepG2 XBP1 cis-element reporter, Attagene multiplex; actives raise or lower the signal. In a few lines: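 Fluorescence-labelled cDNA fragments from reporter transcripts, separated by capillary electrophoresis, give the signal. Source: HepG2 cells transfected with promoter-driven reporter units, harvested 24 h post-dose. DMSO served as reference for bidirectional curve fitting.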
Sequence of X-box-binding protein 1 (Homo sapiens) (P17861 whole entry, looked up, the tested form may be a part): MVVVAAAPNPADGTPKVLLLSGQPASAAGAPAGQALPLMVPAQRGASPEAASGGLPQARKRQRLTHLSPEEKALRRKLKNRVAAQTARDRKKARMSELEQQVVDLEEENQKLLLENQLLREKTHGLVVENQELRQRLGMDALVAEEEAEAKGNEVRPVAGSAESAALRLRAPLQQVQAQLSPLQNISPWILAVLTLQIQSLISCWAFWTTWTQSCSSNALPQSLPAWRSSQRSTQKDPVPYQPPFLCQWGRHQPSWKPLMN

Test [12] in a line: ATG_M_19_TRANS: Attagene TRANS-FACTORIAL HepG2 Assay for M19 Transcription Factor (Internal Marker) (AID 2282974; active = hit-call score of the fitted dose curve at least 0.9, where 1 is the maximum). Particulars: HepG2 Attagene TRANS-FACTORIAL M19 internal marker reporter. Put shortly:
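Cells: human HepG2, transiently transfected with multiplexed reporter transcription units. Exposure: 24 h. Detection: RT-PCR of reporter mRNA with capillary electrophoresis. Analysis: gain-of-signal vs DMSO.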

Test [13] in a line: ATG_GAL4_TRANS: Attagene TRANS-FACTORIAL HepG2 Assay for GAL4 (Internal Marker) (AID 2282976; active = hit-call score of the fitted dose curve at least 0.9, where 1 is the maximum). The settings on record: HepG2 Attagene TRANS GAL4 internal marker reporter. In a few lines: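 First, HepG2 cells were transfected with reporter units under GAL4-UAS control. Next, they were treated with chemical for 24 h. Finally, RNA was reverse-transcribed, PCR-amplified, FAM-labelled and resolved by capillary electrophoresis, with induction scored against DMSO.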

Test [14] addresses Estrogen-related receptor gamma (Homo sapiens) (UniProt P62508). As to the kind of experiment: ATG_ERRg_TRANS: Attagene TRANS-FACTORIAL HepG2 Assay for human Estrogen-Related Receptor gamma (ERRg) (AID 2282977; active = hit-call score of the fitted dose curve at least 0.9, where 1 is the maximum;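 also: hits increase reporter signal over DMSO so potencies reflect activators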). The settings on record: HepG2 Attagene TRANS reporter, ERRg transactivation. Put shortly: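 Transient HepG2 transfectants, 24 h compound exposure, GAL4-UAS reporter mRNA by RT-PCR/6-FAM labelling/capillary electrophoresis; positive direction vs DMSO.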

Test [15] in a line: ATG_TA_CIS: Attagene CIS-FACTORIAL HepG2 Assay for human TA Basal Promoter (AID 2282964). The settings on record: HepG2 Attagene CIS-factorial TA basal promoter reporter; actives raise or lower the signal. In a few lines:
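Background-control readout: TA basal promoter reporter mRNA, fitted in both directions relative to DMSO. Measured by RT-PCR and capillary electrophoresis 24 hours after treating HepG2 human liver cells transiently carrying multiplexed cis-regulated reporter constructs.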

Test [16] in a line: ATG_TGFb_CIS: Attagene CIS-FACTORIAL HepG2 Assay for human Transforming Growth Factor (TGF) (AID 2282967). Particulars: HepG2 Attagene CIS TGFb reporter, mRNA transcription; actives raise or lower the signal. In a few lines:
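Endogenous TGFB1-linked transcription factor activity read as reporter mRNA via RT-PCR and capillary electrophoresis, 24 h after dosing transiently transfected HepG2 cells. Gain or loss of signal fitted relative to DMSO.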

Test [17] addresses Nuclear receptor subfamily 1 group I member 3 (Homo sapiens) (UniProt Q14994). The experiment in a line: ATG_CAR_TRANS: Attagene TRANS-FACTORIAL HepG2 Assay for human Constitutive Androstane Receptor (CAR) (AID 2282969; active = hit-call score of the fitted dose curve at least 0.9, where 1 is the maximum;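 also: activators raise reporter mRNA above DMSO so AC50 marks induction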). The settings on record: HepG2 Attagene TRANS-FACTORIAL CAR reporter. In a few lines: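 HepG2 cells transiently transfected with multiplexed GAL4-UAS reporter units expressing chimeric NR-Gal4 proteins; compound exposure 24 h. Reporter mRNA measured by RT-PCR, 6-FAM labelling, HpaI digestion and capillary electrophoresis; gain-of-signal fitted against DMSO baseline.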

Test [18] has as its target Steroid hormone receptor ERR1 (Homo sapiens) (UniProt P11474). The experiment in a line: ATG_ERRa_TRANS: Attagene TRANS-FACTORIAL HepG2 Assay for human Estrogen-Related Receptor alpha (ERRa) (AID 2282971; active = hit-call score of the fitted dose curve at least 0.9, where 1 is the maximum). The settings on record: HepG2 Attagene TRANS reporter, ERRa transactivation. Put shortly:
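Reporter transcript induction was quantified by RT-PCR and capillary electrophoresis of FAM-labelled, HpaI-cut products after 24 h treatment of HepG2 cells carrying transiently transfected GAL4-UAS reporter units and an exogenous ERRa-Gal4 fusion; activity scored as increase over DMSO.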

Test [19] can be described thus: ATG_TCF_b_cat_CIS: Attagene CIS-FACTORIAL HepG2 Assay for human T-Cell-Factor with beta-catenin (TCF/b-cat) (AID 2282965). The settings on record: HepG2 TCF/beta-catenin cis-reporter transcription, actives raise or lower the signal. Put shortly: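 Using capillary electrophoresis as the read-out, labelled reporter cDNA fragments from transiently transfected HepG2 were sized and quantified. Exposure lasted 24 hours; activity in either direction was referenced to DMSO.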

Results filed as inconclusive are left out. Calls of active or inactive are those of the source. The calls were made as follows, unless noted: active = hit-call score of the fitted dose curve at least 0.9, where 1 is the maximum; inactive = score below 0.9.

Sequence of Signal transducer and activator of transcription 3 (Homo sapiens) (P40763 whole entry, looked up): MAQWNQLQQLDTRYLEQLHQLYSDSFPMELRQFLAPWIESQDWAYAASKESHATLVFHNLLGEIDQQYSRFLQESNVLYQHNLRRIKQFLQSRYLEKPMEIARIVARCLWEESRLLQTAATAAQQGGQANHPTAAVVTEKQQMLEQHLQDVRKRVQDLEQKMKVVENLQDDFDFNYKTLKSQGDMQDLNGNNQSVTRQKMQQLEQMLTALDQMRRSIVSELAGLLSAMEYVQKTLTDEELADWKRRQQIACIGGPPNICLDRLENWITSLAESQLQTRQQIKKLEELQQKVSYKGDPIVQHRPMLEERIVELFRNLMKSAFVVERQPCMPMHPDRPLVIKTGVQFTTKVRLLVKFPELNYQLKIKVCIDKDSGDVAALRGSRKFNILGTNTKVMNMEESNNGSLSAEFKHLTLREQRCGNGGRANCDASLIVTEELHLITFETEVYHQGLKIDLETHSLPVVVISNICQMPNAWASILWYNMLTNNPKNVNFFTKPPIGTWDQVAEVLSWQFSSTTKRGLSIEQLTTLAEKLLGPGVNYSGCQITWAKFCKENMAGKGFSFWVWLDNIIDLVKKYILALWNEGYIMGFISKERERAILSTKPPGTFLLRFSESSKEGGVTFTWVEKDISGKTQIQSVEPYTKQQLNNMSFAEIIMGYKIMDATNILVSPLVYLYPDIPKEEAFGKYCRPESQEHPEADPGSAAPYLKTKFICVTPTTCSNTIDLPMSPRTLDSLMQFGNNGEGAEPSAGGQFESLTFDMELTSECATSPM
Sequence of Estrogen-related receptor gamma (Homo sapiens) (P62508 whole entry, looked up, the tested form may be a part): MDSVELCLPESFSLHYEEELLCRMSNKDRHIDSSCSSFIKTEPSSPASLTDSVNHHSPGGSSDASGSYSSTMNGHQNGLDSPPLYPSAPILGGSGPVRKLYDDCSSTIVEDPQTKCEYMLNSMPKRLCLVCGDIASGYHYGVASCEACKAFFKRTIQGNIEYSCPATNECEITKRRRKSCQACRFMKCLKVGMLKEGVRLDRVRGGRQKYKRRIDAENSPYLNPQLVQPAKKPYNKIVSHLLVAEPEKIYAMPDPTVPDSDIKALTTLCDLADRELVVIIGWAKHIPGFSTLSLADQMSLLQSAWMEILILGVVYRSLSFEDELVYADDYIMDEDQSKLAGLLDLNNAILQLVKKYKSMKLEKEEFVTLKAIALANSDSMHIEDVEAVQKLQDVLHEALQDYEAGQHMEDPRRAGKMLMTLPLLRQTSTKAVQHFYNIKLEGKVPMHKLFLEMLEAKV
Sequence of Nuclear receptor subfamily 1 group I member 3 (Homo sapiens) (Q14994 whole entry, looked up, the tested form may be a part): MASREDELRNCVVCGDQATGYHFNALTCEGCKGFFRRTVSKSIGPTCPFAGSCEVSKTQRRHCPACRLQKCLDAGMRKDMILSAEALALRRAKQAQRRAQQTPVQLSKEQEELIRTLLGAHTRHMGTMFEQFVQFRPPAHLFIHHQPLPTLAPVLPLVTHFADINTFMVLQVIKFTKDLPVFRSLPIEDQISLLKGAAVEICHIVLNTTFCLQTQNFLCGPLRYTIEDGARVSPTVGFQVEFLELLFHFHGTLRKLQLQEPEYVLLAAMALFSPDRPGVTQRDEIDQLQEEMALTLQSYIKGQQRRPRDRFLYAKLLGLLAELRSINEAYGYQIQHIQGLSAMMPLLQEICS
Sequence of Estrogen receptor (Homo sapiens) (P03372 whole entry, looked up, the tested form may be a part): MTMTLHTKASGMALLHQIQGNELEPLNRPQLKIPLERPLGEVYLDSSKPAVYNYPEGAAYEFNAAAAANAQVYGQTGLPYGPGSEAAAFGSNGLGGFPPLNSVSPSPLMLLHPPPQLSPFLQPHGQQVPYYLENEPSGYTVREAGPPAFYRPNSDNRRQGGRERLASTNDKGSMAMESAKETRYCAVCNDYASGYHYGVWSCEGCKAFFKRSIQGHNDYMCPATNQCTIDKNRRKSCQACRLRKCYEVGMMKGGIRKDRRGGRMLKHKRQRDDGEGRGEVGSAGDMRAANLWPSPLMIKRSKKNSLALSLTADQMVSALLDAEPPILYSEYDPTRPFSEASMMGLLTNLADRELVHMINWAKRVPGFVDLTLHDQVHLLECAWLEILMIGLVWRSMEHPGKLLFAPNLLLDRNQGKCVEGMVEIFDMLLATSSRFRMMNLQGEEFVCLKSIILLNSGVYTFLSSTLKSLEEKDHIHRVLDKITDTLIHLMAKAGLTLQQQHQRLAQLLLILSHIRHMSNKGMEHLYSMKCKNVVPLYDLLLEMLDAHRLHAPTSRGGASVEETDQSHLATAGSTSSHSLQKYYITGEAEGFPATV
Sequence of Steroid hormone receptor ERR1 (Homo sapiens) (P11474 whole entry, looked up, the tested form may be a part): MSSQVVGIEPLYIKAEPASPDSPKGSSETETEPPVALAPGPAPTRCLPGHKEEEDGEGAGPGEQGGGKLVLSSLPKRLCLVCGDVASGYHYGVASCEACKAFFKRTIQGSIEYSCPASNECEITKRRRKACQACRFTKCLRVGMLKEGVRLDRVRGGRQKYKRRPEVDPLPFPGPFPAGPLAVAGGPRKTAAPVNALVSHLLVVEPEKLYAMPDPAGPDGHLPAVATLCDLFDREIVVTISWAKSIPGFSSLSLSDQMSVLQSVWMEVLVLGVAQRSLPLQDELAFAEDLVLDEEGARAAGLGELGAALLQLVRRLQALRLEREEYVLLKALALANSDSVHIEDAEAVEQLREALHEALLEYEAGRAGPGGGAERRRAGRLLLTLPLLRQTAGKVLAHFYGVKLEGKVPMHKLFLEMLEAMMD

Usually AC50 stands for the concentration giving half of the maximal activity seen. Take `CC(CC=O)CCCC(C)(C)O` (stereo unspecified): in test [1], the AC50 was 41.2 µM (active). Further, the compound was classed as inactive in test [2], in test [3], in [4], in test [5], in [6] and in test [7]. Further, the compound was called inactive in test [8], in test [9], in test [10], in test [11], in [12] and in [13]. The outcome in [14] was inactive.

Regarding `CC(C)CC(O)Cc1ccccc1` (stereo unspecified), the half-maximal activity concentration (AC50) in test [1] is 71.6 µM (active). The compound was called inactive in test [2], in [3], in test [4], in test [5], in [6] and in test [7]. Further, the compound was classed as inactive in test [15], in [8], in test [16], in test [9], in [17] and in test [10]. Besides, the compound was classed as inactive in [11], in test [12] and in test [13].

For the compound `CC(=O)OCc1ccco1`, the outcome in test [1], in [2], in test [3], in test [5], in test [6] and in test [7] was inactive. For the same compound, the compound was called inactive in test [15], in test [8], in [17], in test [10], in test [18] and in test [11]. In addition, the result in test [13] and in test [14] was inactive.

In the case of `CC(=O)c1ccc2c(c1)CCCC2`, the AC50 in test [1] is 26.4 µM (active). Also, the result in test [2], in [3], in test [4], in [6], in test [7] and in test [15] was inactive. For the same compound, the compound was classed as inactive in test [19], in test [8], in test [16], in [9], in [10] and in test [11]. In test [12], the compound was classed as inactive.

On to `CC/C=C\CCOC(=O)CCCCC`, for which the result in test [1], in [2], in [4], in test [5], in [6] and in [7] was inactive. The result in [15], in [19], in test [8], in [16], in test [10] and in test [18] was inactive. In addition, the compound was classed as inactive in test [11], in test [12] and in test [13].

As for `CC1(C)O[C@@H]2C[C@H]3[C@@H]4C[C@H](F)C5=CC(=O)CC[C@]5(C)[C@H]4[C@@H](O)C[C@]3(C)[C@]2(C(=O)CO)O1`, in test [1], the AC50 was 22.8 µM (active). Moreover, the compound was classed as inactive in test [2], in test [3], in test [5], in test [6], in [7] and in test [15]. The call in [19], in test [8], in test [16], in test [9], in test [10] and in test [11] was inactive.

For the compound `CC(=O)Oc1ccc(C(C)=O)cc1`, the outcome in test [1], in test [2], in test [3], in test [4], in test [5] and in [6] was inactive. Also, the result in test [7], in test [15], in [19], in [8], in [16] and in [9] was inactive. Moreover, the call in [17], in [10], in [11] and in test [12] was inactive.

Turning to `O=C(O)CCCC[C@@H]1SC[C@@H]2NC(=O)N[C@@H]21`, the compound was classed as inactive in [1], in test [2], in test [3], in test [4], in [5] and in [6]. In addition, the compound was called inactive in test [15], in test [8], in [16], in test [9], in test [17] and in test [10]. The outcome in test [18], in [11], in test [12] and in test [14] was inactive.

With `CC/C=C\C/C=C\C/C=C\CCCCCCCC(=O)O`, the AC50 in [1] was 181 µM (active); in test [2], 40.1 µM (active); in test [3], 48.7 µM (active); in [19], 53.6 µM (active); in [9], 62.7 µM (active); in test [11], 160 µM (active). Further, the compound was called inactive in [4], in test [5], in [6], in [15], in [8] and in test [16]. Moreover, in [10], the compound was called inactive.
